Values without a mark were called inactive.
Tested on: RAW-Dual (murine macrophage reporter line)
Assay: viability score (confluency relative to resting cells, overnight) (fraction); higher = more viable, active = viable (0.7 or more)
Details: modulator concentration 10 µM
How it was run: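 Two confluency masks, generated with IncuCyte software over all imaged wells, were applied to IncuCyte images of RAW-Dual macrophages. The cells, in 384-well plates, had been exposed overnight to 10 μM final compound. The viability score is confluency as a fraction of resting cells, and a compound met the cutoff only with both masks above 70% of resting cells.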

| SMILES | viability score |
| --- | --- |
| Fc1ccccc1C=NNc1nc(-c2ccccc2)cc(-c2ccccc2)n1 | 1 (active) |
| Cc1cnc2c(c1NCCCO)c(=O)n(C)c(=O)n2C | 0.995 (active) |
| COc1ccc2sc(C)[n+](CCCS(=O)(=O)[O-])c2c1 | 1 (active) |
| Cc1cc(C(=O)Nc2ccccc2S(C)(=O)=O)no1 | 1 (active) |
| CCC(=O)Nc1ccc(S(=O)(=O)N2CCSC(c3ccccc3C)CC2)c(C)c1 (stereo not given) | 0.994 (active) |
| CCCCCN(CCCCC)C(=O)C(CCC(=O)[O-])NC(=O)c1ccc(Cl)c(Cl)c1 (stereo not given) [Prestw-915] | 0.832 (active) |
| Cc1cccc(C)c1OCC(C)N.Cl (stereo not given) | 0.968 (active) |
| CC(=O)Nc1nnc(S(N)(=O)=O)s1 | 0.998 (active) |
| CN(C(=NS(=O)(=O)c1ccccc1)c1ccccc1)c1ccc(O)cc1 | 1.01 (active) |
| Cl.Cl.Cn1cc(CNCC2CCN(c3ncc(C(=O)NO)cn3)CC2)c2ccccc21 | 0.0605 |
| COc1cc2c(cc1Cc1cccc(Cl)c1F)c(=O)c(C(=O)O)cn2[C@H](CO)C(C)C | 0.936 (active) |
| O=C1CNC(=O)N1CC(O)Cn1c2ccc(Br)cc2c2cc(Br)ccc21 (stereo not given) | 0.926 (active) |
| Cc1ccc(CNC(=O)CN(c2cccc3ccccc23)S(C)(=O)=O)cc1 | 1.01 (active) |
| CN1CCC(COc2cnc(-c3cccc(Cn4nc(-c5cccc(C#N)c5)ccc4=O)c3)nc2)CC1 | 0.625 |
| Cc1cc(-n2cc(C(=O)N3CCOCC3)nn2)ccc1F | 0.991 (active) |
| COc1ccc(-c2oc(N=Cc3ccccc3O)c(C#N)c2-c2ccc(OC)cc2)cc1 | 1 (active) |
| O=C(Oc1ccc(C=Nc2ccc([N+](=O)[O-])cc2)cc1)c1ccccc1 | 0.998 (active) |
| COc1ccc(Br)cc1C(=O)Nc1cc(C(F)(F)F)cc(C(F)(F)F)c1 | 0.999 (active) |
| Cc1ccc(-n2c(C)cc(C=NNC(=O)CN3CCOCC3)c2C)c(C)c1 | 1 (active) |
| CC1=C(C(=O)Nc2cccc(C)n2)C(c2ccsc2)C2=C(CC(C)(C)CC2=O)N1 (stereo not given) | 1.01 (active) |

| SMILES | viability score |
| --- | --- |
| Cc1oncc1CNC(=O)c1ccc(C(C)(C)C)cc1 | 0.996 (active) |
| O=C(NN=Cc1c(O)ccc2ccccc12)c1ccccc1Br | 0.989 (active) |
| Cc1cc(C)nc(Nc2ncc(O)n2-c2ccc(F)cc2)n1 | 0.991 (active) |
| CNCCC[C@]12CC[C@H](c3ccccc31)c1ccccc12 [Prestw-346] | 0.962 (active) |
| CCOC(=O)N1CCN(C(=O)C2CCN(Cc3ccc(C)o3)CC2)CC1 | 0.991 (active) |
| CCNC(=O)CCC/C=C\C[C@@H]1[C@@H](/C=C/C(O)CCc2ccccc2)[C@@H](O)C[C@@H]1O (stereo not given in full) | 1.01 (active) |
| CC(=O)Oc1ccc2c(C)c(Cl)c(=O)oc2c1C | 1.01 (active) |
| CC(=O)Nc1ccc(C(=O)CSc2nnc[nH]2)cc1 | 1.01 (active) |
| CCN(CC)c1ccc(-c2noc(CN3CCSCC3)n2)cn1 | 1.01 (active) |
| Cc1cc(OC2CCN(S(=O)(=O)CCc3ccccc3)C2)cc(=O)n1C (stereo not given) | 0.975 (active) |
| CCOC(=O)C1CCN(C(=O)c2ccc(C#CC(C)(C)O)cc2)CC1 | 1.01 (active) |
| COC(=O)[C@H](c1ccccc1Cl)N1CCc2sccc2C1.O=S(=O)(O)O | 0.954 (active) |
| CN1CCC(OC(c2ccccc2)c2ccccc2)CC1.Cl | 0.992 (active) |
| CNCCCN1c2ccccc2CCc2ccccc21.Cl | 0.951 (active) |
| Cc1cccc2sc(OC3CN(C(=O)Nc4ccccc4C(F)(F)F)C3)nc12 | 0.981 (active) |
| NC(=O)c1ccccc1O | 0.993 (active) |
| CSCCC(NC(C)=O)C(=O)NC1CCN(c2nc(C)nc3c2CCCC3)CC1 (stereo not given) | 0.999 (active) |
| CCOC(=O)C1=C(C)N(CC(C)C)C(=O)C1=Cc1cccc(Br)c1 | 0.992 (active) |
| Cc1cccc(C(=O)NC2CCC(F)(F)CC2)c1 | 1 (active) |
| CCOC(C#CCN(CC)CC)(c1ccccc1)c1ccccc1.Cl | 0.0625 |

Source: the supplement of paper PMC10646978
